Experimental data from the supplement of paper PMC11732987, “Enantioselective OTUD7B fragment discovery through chemoproteomics screening and high-throughput optimisation” (Communications Chemistry, 2025).

How the values were obtained:
Test in all cases: log2 ratio of Biotin-Ahx-Ub-VS probe labelling (fragment/DMSO); higher = less target engagement (more negative = stronger competition), active = hit call of the paper (q ≤ 0.05, log2 ratio ≤ -1)
Conditions in all cases: compound concentration: 200 uM; treatment time: 3 h
[1] = target: T1, USP19 (UniProt O94966)
T1 sequence (whole entry): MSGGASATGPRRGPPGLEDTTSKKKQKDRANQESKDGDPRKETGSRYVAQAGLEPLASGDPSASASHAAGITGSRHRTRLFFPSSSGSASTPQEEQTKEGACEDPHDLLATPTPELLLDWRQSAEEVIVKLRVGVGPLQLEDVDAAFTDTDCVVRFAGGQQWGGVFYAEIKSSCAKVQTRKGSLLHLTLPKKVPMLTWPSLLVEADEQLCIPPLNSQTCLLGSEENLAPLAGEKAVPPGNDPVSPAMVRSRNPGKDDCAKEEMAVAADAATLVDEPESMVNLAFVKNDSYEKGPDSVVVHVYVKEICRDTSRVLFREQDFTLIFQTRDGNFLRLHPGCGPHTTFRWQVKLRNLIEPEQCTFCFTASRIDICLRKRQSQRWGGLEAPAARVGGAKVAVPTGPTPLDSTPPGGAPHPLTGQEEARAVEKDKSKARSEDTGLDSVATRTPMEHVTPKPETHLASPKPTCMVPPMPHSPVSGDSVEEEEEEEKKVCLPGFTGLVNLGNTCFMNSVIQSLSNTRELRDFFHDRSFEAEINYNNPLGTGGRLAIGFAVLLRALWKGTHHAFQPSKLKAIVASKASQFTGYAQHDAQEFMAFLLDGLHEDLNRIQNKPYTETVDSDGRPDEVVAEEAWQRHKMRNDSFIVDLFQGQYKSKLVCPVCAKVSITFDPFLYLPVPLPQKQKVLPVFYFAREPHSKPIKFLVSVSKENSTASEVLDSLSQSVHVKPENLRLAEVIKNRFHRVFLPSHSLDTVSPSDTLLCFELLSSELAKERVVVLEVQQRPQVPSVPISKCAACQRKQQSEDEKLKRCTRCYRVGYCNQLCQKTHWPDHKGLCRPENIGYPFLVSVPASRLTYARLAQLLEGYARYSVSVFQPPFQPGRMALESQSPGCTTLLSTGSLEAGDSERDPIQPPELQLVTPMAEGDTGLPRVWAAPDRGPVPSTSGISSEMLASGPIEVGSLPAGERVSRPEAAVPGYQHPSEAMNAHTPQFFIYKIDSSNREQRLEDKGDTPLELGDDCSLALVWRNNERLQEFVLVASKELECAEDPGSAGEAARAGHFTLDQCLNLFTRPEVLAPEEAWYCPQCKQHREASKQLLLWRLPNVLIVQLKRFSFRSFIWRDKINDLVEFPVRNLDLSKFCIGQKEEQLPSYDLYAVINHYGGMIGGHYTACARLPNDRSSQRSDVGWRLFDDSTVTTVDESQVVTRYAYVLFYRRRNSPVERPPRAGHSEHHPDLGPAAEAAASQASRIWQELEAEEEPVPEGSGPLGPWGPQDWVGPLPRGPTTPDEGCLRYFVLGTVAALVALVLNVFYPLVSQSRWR
Outline: (§1)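 Labelled DUBs from HEK293T lysate were NeutrAvidin-enriched, digested with LysC and trypsin, and run by diaPASEF LC-MS/MS. Before that, each 495 µg sample in Tris/CHAPS/IGEPAL buffer with protease inhibitors was treated in triplicate with fragment at 200 µM or vehicle for 3 h, then with Biotin-Ahx-Ub-VS at 0.5 µM final for 1 h. Values are average log2 ratios of fragment over vehicle by unpaired t-test, based on global-median-normalised Spectronaut label-free quantities from proteins with ≥2 unique peptides.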

[2] = target: T2, USP22 (UniProt Q9UPT9)
T2 sequence (whole entry): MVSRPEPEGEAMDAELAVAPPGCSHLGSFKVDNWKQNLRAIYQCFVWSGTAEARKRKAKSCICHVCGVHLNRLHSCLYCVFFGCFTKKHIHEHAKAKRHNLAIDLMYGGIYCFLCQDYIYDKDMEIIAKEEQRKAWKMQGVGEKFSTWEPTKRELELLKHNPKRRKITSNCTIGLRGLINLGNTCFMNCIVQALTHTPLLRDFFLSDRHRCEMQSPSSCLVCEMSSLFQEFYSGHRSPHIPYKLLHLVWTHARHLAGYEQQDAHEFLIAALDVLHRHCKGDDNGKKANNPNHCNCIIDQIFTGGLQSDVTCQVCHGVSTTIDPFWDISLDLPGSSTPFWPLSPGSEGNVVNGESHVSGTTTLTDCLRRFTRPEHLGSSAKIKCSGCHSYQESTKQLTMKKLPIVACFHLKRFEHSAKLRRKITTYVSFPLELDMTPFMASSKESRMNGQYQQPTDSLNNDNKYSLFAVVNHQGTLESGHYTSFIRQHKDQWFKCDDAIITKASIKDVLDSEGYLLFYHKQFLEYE
Outline: as §1

[3] = target: USP24 (UniProt Q9UPU5)
Sequence of USP24 (Q9UPU5 whole entry): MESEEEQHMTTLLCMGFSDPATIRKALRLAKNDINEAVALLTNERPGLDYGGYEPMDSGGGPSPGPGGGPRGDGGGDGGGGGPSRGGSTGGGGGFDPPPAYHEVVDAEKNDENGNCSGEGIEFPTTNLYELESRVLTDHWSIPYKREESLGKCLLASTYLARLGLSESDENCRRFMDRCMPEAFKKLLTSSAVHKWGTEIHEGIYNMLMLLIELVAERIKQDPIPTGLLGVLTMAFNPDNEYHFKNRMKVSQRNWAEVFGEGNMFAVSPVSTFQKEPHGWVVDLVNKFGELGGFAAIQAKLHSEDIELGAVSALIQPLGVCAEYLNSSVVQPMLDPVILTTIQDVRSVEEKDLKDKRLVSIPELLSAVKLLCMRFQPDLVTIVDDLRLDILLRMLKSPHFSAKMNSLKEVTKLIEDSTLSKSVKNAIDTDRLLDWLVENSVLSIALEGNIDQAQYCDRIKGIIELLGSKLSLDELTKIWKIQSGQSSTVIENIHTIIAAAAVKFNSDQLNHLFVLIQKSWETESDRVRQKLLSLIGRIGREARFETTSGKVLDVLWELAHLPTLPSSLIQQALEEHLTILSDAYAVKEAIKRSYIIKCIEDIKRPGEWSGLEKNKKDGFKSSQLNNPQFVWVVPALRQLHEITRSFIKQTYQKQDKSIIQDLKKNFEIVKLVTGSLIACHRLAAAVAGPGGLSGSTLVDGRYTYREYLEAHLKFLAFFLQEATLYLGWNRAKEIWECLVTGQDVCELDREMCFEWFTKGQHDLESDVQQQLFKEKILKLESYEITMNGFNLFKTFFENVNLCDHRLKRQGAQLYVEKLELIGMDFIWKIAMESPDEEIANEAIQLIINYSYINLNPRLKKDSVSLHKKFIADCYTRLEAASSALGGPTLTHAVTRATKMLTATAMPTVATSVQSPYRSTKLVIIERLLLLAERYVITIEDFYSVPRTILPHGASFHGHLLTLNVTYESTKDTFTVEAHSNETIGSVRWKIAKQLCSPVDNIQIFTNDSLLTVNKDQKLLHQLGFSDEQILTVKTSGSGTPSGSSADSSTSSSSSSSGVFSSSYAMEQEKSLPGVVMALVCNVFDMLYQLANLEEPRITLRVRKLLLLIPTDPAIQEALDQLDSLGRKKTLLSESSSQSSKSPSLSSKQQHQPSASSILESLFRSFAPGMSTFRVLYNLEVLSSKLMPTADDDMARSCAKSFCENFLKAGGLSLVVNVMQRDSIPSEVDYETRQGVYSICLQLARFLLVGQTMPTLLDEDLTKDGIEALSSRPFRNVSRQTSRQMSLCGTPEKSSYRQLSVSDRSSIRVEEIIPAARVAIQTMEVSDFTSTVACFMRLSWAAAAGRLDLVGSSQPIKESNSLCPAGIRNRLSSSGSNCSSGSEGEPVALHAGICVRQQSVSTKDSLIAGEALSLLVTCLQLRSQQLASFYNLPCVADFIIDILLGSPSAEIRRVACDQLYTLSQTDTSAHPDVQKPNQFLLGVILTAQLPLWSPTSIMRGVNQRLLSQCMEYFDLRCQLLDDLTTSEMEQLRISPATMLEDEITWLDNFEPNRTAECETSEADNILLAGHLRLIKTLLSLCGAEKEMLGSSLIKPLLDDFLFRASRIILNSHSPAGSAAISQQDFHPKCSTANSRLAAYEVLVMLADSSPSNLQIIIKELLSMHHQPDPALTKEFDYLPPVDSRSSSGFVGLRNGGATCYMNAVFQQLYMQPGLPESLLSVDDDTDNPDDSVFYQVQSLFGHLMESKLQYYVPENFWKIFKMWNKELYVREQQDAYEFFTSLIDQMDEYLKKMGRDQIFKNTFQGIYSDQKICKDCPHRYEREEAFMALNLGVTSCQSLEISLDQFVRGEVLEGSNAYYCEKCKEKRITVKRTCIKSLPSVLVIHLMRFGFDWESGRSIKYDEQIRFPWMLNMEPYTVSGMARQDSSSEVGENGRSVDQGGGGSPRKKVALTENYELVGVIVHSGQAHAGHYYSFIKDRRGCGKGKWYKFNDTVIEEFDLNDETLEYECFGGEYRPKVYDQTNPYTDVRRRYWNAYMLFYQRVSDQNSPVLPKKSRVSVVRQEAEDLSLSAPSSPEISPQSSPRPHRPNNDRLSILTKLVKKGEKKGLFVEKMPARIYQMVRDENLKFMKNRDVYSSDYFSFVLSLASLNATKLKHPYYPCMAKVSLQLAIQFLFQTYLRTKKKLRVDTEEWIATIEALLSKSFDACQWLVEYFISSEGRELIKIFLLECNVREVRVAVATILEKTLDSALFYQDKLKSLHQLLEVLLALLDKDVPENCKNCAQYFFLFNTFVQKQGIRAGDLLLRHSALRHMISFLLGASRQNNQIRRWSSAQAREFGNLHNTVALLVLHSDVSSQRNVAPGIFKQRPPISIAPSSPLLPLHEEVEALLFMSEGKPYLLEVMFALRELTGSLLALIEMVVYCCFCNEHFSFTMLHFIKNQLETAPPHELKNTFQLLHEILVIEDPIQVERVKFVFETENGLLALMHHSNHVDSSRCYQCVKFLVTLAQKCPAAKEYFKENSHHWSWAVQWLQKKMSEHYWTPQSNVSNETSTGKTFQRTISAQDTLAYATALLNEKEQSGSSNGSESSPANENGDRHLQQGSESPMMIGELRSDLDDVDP
Outline: as §1

[4] = target: T3, USP25 (UniProt Q9UHP3)
T3 sequence (whole entry): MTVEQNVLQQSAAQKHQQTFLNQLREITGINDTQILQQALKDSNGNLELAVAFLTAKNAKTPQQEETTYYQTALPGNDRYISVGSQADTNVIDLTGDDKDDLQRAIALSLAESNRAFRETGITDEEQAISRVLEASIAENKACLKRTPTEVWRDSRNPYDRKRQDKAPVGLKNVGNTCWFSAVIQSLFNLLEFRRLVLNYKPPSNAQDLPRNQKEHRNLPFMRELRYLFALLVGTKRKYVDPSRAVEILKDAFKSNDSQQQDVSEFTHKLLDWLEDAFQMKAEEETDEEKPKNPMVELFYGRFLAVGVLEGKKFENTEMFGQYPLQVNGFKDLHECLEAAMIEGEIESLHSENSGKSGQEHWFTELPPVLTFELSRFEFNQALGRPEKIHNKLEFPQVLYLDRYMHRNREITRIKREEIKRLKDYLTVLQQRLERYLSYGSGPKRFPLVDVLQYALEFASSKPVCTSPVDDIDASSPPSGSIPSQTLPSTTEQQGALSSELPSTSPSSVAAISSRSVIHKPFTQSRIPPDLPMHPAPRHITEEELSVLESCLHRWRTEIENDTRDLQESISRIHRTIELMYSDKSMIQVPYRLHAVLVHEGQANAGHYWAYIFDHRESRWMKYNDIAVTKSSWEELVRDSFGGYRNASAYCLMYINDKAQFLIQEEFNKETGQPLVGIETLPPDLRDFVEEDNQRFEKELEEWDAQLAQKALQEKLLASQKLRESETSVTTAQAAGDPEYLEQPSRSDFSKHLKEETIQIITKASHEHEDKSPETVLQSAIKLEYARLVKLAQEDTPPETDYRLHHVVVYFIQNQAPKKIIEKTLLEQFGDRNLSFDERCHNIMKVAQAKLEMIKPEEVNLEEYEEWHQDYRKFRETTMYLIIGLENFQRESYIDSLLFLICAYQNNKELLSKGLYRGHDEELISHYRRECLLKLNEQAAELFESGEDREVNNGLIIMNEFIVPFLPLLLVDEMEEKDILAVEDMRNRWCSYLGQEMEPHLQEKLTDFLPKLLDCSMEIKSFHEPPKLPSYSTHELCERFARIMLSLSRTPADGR
Outline: as §1

[5] = target: T4, USP28 (UniProt Q96RU2)
T4 sequence (whole entry): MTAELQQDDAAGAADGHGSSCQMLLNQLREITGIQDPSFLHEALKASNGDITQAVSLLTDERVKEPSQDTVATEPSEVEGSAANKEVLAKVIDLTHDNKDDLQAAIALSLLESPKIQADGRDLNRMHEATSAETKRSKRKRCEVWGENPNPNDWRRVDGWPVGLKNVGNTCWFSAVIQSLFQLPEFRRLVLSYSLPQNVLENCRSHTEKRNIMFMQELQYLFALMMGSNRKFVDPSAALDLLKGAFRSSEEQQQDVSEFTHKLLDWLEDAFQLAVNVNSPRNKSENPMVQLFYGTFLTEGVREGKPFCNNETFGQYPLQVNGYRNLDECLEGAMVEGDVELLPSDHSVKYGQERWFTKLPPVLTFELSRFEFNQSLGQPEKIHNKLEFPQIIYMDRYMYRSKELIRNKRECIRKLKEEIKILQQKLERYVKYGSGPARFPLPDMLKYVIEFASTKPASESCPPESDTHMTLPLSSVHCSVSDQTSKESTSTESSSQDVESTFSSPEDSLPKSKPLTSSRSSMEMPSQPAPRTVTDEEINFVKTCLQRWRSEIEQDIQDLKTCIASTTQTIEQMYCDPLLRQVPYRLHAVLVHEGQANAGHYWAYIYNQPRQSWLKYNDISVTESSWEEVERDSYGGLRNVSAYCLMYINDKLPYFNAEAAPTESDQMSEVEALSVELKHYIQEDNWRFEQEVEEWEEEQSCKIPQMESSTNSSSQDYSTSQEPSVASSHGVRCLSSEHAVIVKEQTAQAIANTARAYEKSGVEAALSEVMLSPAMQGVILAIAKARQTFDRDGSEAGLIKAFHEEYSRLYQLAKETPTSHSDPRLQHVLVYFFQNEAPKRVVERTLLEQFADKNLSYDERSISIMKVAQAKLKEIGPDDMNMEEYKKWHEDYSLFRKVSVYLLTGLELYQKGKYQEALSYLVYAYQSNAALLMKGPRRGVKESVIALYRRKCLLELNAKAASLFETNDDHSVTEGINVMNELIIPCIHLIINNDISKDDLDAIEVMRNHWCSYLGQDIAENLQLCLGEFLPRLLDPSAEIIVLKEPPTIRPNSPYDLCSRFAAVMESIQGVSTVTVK
Outline: as §1

Measured: log2 ratio of Biotin-Ahx-Ub-VS probe labelling

CNC(=O)C1CCN(C(=O)CCl)CC1
inactive: [1] -0.122 | [2] 0.206 | [3] -0.198 | [4] -0.123 | [5] -0.243
